Source: PubChem BioAssay (EPA / NIEHS)
Results filed as inconclusive are left out. The source made the active and inactive calls. How the source made its calls: active means hit-call score of the fitted dose curve at least 0.9, where 1 is the maximum; inconclusive means response in the unintended direction; inactive means score below 0.9.

These molecules were tested against human Vascular Endothelial Growth Factor Receptor 2 (VEGFR2), KDR (gene 3791) (UniProt P35968) (assay: NVS_ENZ_hVEGFR2: NovaScreen (NVS) Enzymatic Assay for human Vascular Endothelial Growth Factor Receptor 2 (VEGFR2) (AID 2283230)).
In short: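 Cell-free recombinant VEGFR2 kinase, fluorescent substrate with electrophoretic mobility-shift separation; read 1 h after dosing. Screened at 25 uM in duplicate, hits to concentration-response up to 50 uM; loss-of-signal versus DMSO.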

Sequence of human Vascular Endothelial Growth Factor Receptor 2 (VEGFR2), KDR (gene 3791) (P35968 whole entry, looked up): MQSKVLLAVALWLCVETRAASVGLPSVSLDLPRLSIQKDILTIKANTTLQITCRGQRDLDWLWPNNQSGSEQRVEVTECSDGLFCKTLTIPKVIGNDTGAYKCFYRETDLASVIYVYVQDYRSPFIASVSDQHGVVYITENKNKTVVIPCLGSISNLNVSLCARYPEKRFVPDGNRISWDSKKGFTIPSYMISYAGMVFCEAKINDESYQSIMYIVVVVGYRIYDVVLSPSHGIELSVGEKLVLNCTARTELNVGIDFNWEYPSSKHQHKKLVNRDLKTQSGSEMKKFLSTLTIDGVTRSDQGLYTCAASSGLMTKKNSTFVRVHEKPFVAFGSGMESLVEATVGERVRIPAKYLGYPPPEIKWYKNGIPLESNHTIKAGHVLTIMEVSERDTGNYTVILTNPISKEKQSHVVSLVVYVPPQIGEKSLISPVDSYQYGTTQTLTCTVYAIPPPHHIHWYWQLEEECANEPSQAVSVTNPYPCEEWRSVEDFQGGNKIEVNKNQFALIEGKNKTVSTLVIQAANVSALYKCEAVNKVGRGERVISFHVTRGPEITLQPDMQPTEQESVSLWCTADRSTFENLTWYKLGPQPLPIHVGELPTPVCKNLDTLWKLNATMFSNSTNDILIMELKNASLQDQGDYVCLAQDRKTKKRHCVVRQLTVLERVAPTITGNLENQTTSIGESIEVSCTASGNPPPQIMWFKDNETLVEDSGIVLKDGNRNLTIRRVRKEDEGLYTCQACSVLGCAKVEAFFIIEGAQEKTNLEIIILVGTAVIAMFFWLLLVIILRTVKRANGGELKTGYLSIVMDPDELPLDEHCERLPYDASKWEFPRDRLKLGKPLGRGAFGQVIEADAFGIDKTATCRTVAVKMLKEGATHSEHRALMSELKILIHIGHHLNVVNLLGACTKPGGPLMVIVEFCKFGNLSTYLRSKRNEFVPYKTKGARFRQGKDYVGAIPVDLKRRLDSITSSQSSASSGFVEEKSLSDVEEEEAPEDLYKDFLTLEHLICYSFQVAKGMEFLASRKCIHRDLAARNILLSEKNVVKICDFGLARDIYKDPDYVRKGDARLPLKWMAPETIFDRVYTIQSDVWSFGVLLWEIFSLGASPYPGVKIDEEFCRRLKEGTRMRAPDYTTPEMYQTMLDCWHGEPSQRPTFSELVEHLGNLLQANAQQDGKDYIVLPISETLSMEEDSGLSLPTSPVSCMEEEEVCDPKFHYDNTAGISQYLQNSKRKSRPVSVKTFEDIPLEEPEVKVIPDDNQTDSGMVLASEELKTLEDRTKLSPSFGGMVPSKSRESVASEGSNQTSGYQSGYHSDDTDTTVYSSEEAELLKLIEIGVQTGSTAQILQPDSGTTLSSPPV

Row | Compound | outcome
1 | CCCCCCCCCCCCCO | inactive
2 | CN[C@H]1CC[C@@H](c2ccc(Cl)c(Cl)c2)c2ccc(S(N)(=O)=O)cc21 | inactive
3 | O=c1[nH]cc(F)c(=O)[nH]1 | inactive
4 | CCCCCCOCCO | inactive
5 | CC(C)(C)c1cc(O)c(C(C)(C)C)cc1O | inactive

What follows are molecules tested against sheep Cyclooxygenase-2 (Cox2), PTGS2 (gene 443460) (UniProt P79208) (assay: NVS_ENZ_oCOX2: NovaScreen (NVS) Enzymatic Assay for sheep Cyclooxygenase-2 (Cox2) (AID 2283231)).
In short: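 Ovine placental enzyme, cell-free; chemical added, 0.66 h, absorbance (colorimetric). Screen 25 uM in duplicate; ≥threshold hits titrated, top 50 uM. Inhibition = signal loss vs DMSO.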

Sequence of sheep Cyclooxygenase-2 (Cox2), PTGS2 (gene 443460) (P79208 whole entry, looked up): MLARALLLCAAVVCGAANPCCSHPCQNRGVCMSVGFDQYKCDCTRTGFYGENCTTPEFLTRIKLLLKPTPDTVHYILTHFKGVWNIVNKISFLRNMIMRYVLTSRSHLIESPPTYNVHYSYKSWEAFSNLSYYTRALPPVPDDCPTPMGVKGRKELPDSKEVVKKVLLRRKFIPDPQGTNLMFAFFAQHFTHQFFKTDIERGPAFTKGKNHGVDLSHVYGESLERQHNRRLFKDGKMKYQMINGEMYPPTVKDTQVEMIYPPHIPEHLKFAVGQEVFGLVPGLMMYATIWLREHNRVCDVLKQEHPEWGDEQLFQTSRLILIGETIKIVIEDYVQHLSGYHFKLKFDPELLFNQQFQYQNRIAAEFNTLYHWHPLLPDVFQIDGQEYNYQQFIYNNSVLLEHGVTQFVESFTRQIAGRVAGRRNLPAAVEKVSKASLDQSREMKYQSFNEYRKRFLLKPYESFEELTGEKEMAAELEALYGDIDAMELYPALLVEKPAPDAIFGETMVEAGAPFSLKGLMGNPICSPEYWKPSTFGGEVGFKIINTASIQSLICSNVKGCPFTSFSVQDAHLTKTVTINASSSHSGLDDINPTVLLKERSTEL

Row | Compound | AC50 | outcome
6 | C=CCc1ccc(O)c(OC)c1 | 15.7 µM (active) | 
7 | CCOC(=O)C(C)(C)Oc1ccc(Cl)cc1 | 8.26 µM (active) | 
8 | CC(=O)Oc1ccccc1C(=O)O |  | inactive
9 | Cc1ccc(C)c(O)c1C | 3.04 µM (active) | 
10 | CCCCN(CCCC)CCCC |  | inactive
11 | CC(=O)OC/C=C(\C)CCC=C(C)C | 9.67 µM (active) | 

The molecules below were run against rat Constitutive Nitric Oxide Synthase (CNOS), Nos1 (gene 24598) (UniProt P29476) (assay: NVS_ENZ_rCNOS: NovaScreen (NVS) Enzymatic Assay for rat Constitutive Nitric Oxide Synthase (CNOS) (AID 2283236)).
In short: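 Single 25 uM duplicate screen, then concentration series to 50 uM for chemicals meeting threshold. Rat brain membrane-derived CNOS activity detected radiometrically by filtration and scintillation counting, 1 h after compound addition; DMSO as baseline.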

Sequence of rat Constitutive Nitric Oxide Synthase (CNOS), Nos1 (gene 24598) (P29476 whole entry, looked up): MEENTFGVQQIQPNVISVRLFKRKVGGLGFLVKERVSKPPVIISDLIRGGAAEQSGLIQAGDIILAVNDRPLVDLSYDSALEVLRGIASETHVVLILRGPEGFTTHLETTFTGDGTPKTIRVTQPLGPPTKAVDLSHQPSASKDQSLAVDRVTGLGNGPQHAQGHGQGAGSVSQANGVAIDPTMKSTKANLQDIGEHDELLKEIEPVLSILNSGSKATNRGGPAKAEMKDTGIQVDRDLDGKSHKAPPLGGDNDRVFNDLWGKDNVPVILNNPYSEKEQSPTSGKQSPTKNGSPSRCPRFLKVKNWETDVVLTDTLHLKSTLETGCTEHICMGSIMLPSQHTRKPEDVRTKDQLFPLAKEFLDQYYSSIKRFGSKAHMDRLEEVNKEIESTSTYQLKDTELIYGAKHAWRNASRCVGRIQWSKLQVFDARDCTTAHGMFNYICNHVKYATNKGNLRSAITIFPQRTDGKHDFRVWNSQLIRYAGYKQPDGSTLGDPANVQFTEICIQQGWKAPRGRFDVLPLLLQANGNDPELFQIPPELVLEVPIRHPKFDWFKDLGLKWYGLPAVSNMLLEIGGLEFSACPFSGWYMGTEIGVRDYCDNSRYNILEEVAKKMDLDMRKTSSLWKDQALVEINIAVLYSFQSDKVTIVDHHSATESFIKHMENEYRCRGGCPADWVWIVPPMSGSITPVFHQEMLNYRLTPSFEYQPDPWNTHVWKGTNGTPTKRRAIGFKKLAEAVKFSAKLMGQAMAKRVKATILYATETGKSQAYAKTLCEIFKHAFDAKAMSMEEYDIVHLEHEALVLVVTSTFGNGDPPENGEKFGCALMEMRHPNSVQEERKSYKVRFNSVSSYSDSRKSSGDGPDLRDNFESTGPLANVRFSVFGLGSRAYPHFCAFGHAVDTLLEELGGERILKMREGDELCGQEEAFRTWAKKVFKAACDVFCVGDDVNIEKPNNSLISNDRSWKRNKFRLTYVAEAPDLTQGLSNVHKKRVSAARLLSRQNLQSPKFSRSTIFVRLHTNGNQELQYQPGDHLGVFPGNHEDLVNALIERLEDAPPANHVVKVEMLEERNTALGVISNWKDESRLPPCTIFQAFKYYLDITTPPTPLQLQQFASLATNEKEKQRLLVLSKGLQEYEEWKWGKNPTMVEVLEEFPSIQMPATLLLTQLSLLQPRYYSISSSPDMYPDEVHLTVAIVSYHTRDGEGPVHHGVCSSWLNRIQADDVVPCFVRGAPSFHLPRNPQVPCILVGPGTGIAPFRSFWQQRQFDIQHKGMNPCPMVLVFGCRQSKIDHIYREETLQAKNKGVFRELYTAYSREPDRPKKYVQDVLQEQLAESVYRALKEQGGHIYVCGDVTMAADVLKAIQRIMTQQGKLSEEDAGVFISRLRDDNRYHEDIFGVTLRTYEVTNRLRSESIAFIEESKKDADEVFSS

Row | Compound | outcome | AC50
12 | CCCCC(CC)COC(=O)CC(C(=O)OCC(CC)CCCC)S(=O)(=O)O (configuration not stated) | inactive | 
13 | COc1ccc(C)cc1N |  | 7.8 µM (active)
14 | Cc1cc(=O)[nH]c(=S)[nH]1 |  | 6.64 µM (active)
15 | Nc1ccc2c(c1)C(=O)c1ccccc1C2=O | inactive | 
16 | COc1cc(S(=O)(=O)O)c(C)cc1N=Nc1c(O)ccc2cc(S(=O)(=O)O)ccc12 | inactive | 
17 | COc1cc(C=O)ccc1O | inactive | 
